This passage reports residual activity results from ChEMBL document CHEMBL2218924, “A broad activity screen in support of a chemogenomic map for kinase signalling research and drug discovery” (Biochem J, 2013).

For assay [1], the target named is Ribosomal protein S6 kinase alpha-1 (Homo sapiens) (UniProt Q15418). As to conditions: at 10 µM.
For assay [2], the target named is Ribosomal protein S6 kinase alpha-3 (Homo sapiens) (UniProt P51812). As to conditions: at 1 µM.
Assay [3] shares this target. As to conditions: at 10 µM.
Assay [4] has as its target Ribosomal protein S6 kinase alpha-2 (Homo sapiens) (UniProt Q15349). As to conditions: at 1 µM.
Assay [5] shares this target. As to conditions: at 10 µM.
The target of assay [6] is Ribosomal protein S6 kinase alpha-6 (Homo sapiens) (UniProt Q9UK32). As to conditions: at 1 µM.
Sequence of Ribosomal protein S6 kinase alpha-6 (Homo sapiens) (Q9UK32 whole entry): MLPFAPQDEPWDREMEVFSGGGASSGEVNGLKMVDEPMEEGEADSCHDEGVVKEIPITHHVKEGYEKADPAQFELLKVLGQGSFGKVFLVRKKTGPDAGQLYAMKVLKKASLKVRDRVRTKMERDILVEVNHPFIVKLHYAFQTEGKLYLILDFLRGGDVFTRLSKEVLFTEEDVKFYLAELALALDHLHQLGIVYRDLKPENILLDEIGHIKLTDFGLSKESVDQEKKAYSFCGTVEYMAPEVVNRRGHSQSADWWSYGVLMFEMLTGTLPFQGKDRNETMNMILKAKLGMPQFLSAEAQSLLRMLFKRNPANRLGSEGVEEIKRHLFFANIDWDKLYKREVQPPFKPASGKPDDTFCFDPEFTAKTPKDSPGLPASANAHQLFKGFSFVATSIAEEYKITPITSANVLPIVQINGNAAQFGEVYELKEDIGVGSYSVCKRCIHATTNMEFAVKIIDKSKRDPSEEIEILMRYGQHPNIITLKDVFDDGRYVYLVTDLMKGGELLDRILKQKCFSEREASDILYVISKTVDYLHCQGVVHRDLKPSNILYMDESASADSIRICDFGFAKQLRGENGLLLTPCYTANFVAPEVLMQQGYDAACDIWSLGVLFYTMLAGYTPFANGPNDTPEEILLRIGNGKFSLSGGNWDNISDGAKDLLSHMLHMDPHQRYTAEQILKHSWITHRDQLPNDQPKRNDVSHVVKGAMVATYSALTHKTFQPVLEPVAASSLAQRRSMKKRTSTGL
For assay [7] the target is unchanged. As to conditions: at 10 µM.
Assay [8] addresses Ribosomal protein S6 kinase alpha-1 (Homo sapiens) (UniProt Q15418). As to conditions: at 1 µM.
In assay [9] the target is Mitogen-activated protein kinase 14 (Homo sapiens) (UniProt Q16539). As to conditions: at 1 µM.
Sequence of Mitogen-activated protein kinase 14 (Homo sapiens) (Q16539 whole entry): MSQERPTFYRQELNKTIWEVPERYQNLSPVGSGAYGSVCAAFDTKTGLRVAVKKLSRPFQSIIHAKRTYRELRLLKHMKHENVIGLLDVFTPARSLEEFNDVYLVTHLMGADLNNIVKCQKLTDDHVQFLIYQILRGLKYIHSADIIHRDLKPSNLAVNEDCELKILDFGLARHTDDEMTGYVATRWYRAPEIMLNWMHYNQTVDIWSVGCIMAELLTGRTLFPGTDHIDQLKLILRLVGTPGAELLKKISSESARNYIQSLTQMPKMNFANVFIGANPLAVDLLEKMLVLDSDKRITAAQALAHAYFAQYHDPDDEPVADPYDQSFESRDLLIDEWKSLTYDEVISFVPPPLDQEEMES
Assay [10] has the same target. As to conditions: at 10 µM.

Sequence of Ribosomal protein S6 kinase alpha-1 (Homo sapiens) (Q15418 whole entry): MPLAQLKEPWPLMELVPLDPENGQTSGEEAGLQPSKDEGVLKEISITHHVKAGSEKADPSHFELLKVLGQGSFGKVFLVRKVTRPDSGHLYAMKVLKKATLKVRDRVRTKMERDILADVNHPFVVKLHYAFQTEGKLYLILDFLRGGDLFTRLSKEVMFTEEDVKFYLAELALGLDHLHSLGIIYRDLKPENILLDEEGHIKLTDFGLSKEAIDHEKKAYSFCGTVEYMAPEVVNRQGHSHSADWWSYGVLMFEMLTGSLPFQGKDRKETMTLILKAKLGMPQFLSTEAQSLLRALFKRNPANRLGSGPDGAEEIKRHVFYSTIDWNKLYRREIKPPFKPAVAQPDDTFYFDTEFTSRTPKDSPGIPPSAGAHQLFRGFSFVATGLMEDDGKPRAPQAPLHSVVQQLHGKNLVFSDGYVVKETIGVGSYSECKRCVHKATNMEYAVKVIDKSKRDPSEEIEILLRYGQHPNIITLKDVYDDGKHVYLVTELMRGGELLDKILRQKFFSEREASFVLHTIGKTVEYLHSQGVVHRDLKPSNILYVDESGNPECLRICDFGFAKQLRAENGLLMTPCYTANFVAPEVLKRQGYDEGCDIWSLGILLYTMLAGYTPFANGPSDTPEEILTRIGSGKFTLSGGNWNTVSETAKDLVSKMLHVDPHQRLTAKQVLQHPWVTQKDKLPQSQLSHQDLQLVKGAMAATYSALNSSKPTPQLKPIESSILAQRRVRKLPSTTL
Sequence of Ribosomal protein S6 kinase alpha-2 (Homo sapiens) (Q15349 whole entry): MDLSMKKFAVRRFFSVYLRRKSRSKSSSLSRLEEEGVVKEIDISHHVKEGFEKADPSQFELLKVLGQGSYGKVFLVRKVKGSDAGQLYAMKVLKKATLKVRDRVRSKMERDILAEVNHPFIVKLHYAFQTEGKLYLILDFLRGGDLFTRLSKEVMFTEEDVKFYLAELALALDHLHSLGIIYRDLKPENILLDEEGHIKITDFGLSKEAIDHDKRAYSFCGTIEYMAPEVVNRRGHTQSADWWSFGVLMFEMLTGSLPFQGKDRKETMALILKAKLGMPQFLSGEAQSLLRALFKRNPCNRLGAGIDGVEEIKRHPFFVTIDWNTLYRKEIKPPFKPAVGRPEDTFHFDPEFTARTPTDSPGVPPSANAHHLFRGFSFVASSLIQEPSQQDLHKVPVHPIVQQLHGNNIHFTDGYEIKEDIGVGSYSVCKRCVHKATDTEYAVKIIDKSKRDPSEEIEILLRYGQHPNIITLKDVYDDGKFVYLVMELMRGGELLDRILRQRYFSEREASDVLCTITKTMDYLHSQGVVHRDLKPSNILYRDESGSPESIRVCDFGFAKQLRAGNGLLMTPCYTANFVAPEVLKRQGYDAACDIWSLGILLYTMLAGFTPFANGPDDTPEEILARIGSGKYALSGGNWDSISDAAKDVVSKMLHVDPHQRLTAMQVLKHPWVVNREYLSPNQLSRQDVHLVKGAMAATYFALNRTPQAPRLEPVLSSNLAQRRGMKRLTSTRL
Sequence of Ribosomal protein S6 kinase alpha-3 (Homo sapiens) (P51812 whole entry): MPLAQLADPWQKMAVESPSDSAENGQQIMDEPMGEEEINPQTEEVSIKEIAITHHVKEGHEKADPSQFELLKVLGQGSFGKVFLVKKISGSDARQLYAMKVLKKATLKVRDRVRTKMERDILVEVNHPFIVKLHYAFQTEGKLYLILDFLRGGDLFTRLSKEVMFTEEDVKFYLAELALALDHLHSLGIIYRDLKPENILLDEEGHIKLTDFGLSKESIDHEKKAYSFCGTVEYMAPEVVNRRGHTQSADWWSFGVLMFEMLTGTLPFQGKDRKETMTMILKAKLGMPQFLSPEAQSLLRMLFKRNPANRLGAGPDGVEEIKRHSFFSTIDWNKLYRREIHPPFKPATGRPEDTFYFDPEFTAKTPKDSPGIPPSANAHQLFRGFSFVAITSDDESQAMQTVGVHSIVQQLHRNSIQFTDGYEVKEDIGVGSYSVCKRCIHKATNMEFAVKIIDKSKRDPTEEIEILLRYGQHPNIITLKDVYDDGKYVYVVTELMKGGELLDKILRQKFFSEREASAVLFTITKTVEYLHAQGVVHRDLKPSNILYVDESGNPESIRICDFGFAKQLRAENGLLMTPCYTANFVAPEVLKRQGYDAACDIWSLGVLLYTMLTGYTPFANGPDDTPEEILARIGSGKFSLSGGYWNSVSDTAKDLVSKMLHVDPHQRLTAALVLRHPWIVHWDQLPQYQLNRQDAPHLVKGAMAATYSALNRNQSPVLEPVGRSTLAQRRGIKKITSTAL

For the compound `CC(=O)c1ccc(N2CCOCC2)cc1O`, the residual activity is 110% in [1]; 64% in assay [2]; 56% in [3]; 105% in [4]; 107% in assay [5]; 128% in assay [6]. Further, the residual activity in assay [7] was found to be 102%.
For `CC#CC(=O)Nc1cc2c(Nc3ccc(F)c(Cl)c3)ncnc2cn1`, the residual activity is 113% in [8]; 101% in [1]; 104% in assay [2]; 107% in assay [3]; 99% in [4]; 96% in [5]. Also, the residual activity in assay [6] was found to be 116%; in [7], 105%; in assay [9] it was 91%; in assay [10], 98%.
As to `O=C1Nc2ccccc2/C1=C1/Nc2ccccc2/C1=N\OCCC(O)CO` (configuration not stated), the residual activity in assay [8] was found to be 18%; in assay [1] it was 12%; in [2] it was 15%; in assay [3] it was 1%; in [4] it was 11%; in assay [5], 2%. Moreover, the residual activity in assay [6] was 7%; in assay [7], 7%; in assay [10], 78%.
Take `Oc1c2ccccc2c2c3c(cccc13)N=N2`: the residual activity stood at 86% in assay [8]; 64% in [1]; 54% in assay [2]; 32% in assay [3]; 58% in [4]; 22% in assay [5]. The residual activity in assay [6] was 43%; in assay [7], 52%; in [9], 96%; in [10], 85%.
With `O=C(O)c1ccc2c3c1cccc3c(=O)n1c3ccccc3nc21`, the residual activity in assay [8] is 103%; in assay [1], 79%; in assay [2], 51%; in [3] it was 37%; in assay [4], 90%; in assay [5], 55%. Besides, the residual activity in assay [6] came out at 81%; in assay [7], 73%; in assay [9], 95%; in [10], 94%.
As for `CNc1cc2c(Nc3cccc(Br)c3)ncnc2cn1`, the residual activity in [8] is 115%; in assay [1], 59%; in assay [2] it was 110%; in assay [3] it was 71%; in [4] it was 87%; in [5], 38%. Moreover, the residual activity amounted to 101% in [6], 74% in assay [7], 83% in assay [9] and 77% in assay [10].
On to `Cc1cccc(-c2[nH]c(C(C)(C)C)nc2-c2ccc3c(c2)OCO3)n1`, for which the residual activity was determined as 67% in assay [2]; 47% in assay [3]; 101% in [4]; 97% in assay [5]; 49% in assay [9]; 16% in assay [10].
`CC[n+]1c(/C=C/N(C)c2ccccc2)n(-c2ccccc2)c2ccc(-c3nc4ccccc4s3)cc21`: the residual activity stood at 114% in assay [8]; 84% in assay [1]; 94% in [2]; 64% in assay [3]; 117% in [4]; 97% in assay [5]. Moreover, the residual activity was determined as 102% in [6], 87% in assay [7], 111% in assay [9] and 73% in assay [10].
Regarding `O=[N+]([O-])c1ccc(-c2nc(-c3ccc(F)cc3)c(-c3ccncc3)[nH]2)cc1`, the residual activity in assay [8] turned out to be 101%; in assay [1], 104%; in assay [2], 60%; in [3], 62%; in [4] it was 103%; in assay [5] it was 97%. The residual activity in assay [6] came out at 91%; in [7], 83%; in assay [9], 1%; in assay [10], 2%.
`N#CC(C#N)=C(N)/C(C#N)=C/c1ccc(O)cc1`: the residual activity stood at 94% in assay [8]; 78% in assay [1]; 49% in assay [2]; 27% in assay [3]; 94% in [6]; 78% in [9]. Also, the residual activity in assay [10] came out at 55%.
For `O=C1c2ccccc2-[n+]2ccc3c([nH]c4ccccc43)c21`, the residual activity in assay [8] worked out at 97%; in assay [1], 116%; in assay [2], 55%; in assay [3], 50%; in [4] it was 101%; in assay [5], 90%. Moreover, the residual activity in assay [6] amounted to 95%; in [7], 102%; in [9] it was 87%; in [10], 85%.
`Cc1cc(Nc2nc(-c3ccccc3)nc3ccccc23)n[nH]1`: the residual activity in assay [8] is 51%; in assay [1], 15%; in [2] it was 58%; in assay [3], 11%; in [4], 29%; in assay [5], 6%. In addition, the values for the residual activity in assay [6], in assay [7] and in [10] were 43%, 8% and 64%, respectively.
`c1ccc2c(-c3ccncc3)c[nH]c2c1`: the residual activity is 67% in assay [1]; 72% in [2]; 43% in [3]; 98% in [4]; 48% in [5]; 89% in assay [6]. Further, the residual activity stood at 107% in assay [7], 77% in assay [9] and 54% in assay [10].
For the compound `CCN(CC)C(=O)c1ccc(Nc2nc(OCC3CCCCC3)c3nc[nH]c3n2)cc1`, the residual activity in assay [8] came to 58%; in assay [1], 7%; in [2], 30%; in assay [3], 1%; in assay [4] it was 18%; in assay [5] it was 2%. The residual activity was 28% in [6], 7% in assay [7] and 70% in assay [10].
Turning to `CO[C@H]1C[C@@H]2CC[C@@H](C)[C@@](O)(O2)C(=O)C(=O)N2CCCC[C@H]2C(=O)O[C@H]([C@H](C)C[C@@H]2CC[C@@H](O)[C@H](OC)C2)CC(=O)[C@H](C)/C=C(\C)[C@@H](O)[C@@H](OC)C(=O)[C@H](C)C[C@H](C)/C=C/C=C/C=C/1C`, the residual activity turned out to be 110% in assay [8]; 112% in assay [1]; 44% in [2]; 55% in assay [3]; 102% in assay [4]; 90% in assay [5]. For the same compound, the residual activity is 105% in assay [6], 112% in assay [7], 72% in assay [9] and 83% in assay [10].
As for `Nc1nc(Nc2ccc(S(N)(=O)=O)cc2)nn1C(=S)Nc1c(F)cccc1F`, the residual activity in [8] is 4%; in [1], 3%; in assay [2] it was 0%; in assay [3], -1%; in assay [4] it was 0%; in assay [5], -1%. Further, the residual activity is -2% in assay [6], -2% in assay [7], 88% in assay [9] and 53% in [10].
In the case of `CC(C)n1cnc2c(NCc3ccccc3)nc(NCCCO)nc21`, the residual activity amounted to 102% in assay [8]; 82% in [1]; 101% in assay [2]; 87% in assay [3]; 101% in assay [4]; 72% in assay [5]. The residual activity in [6] worked out at 81%; in assay [7], 91%; in [9], 87%; in [10] it was 82%.
For `Cc1cncc2cccc(S(=O)(=O)N3CCCN(C(=O)CN)C[C@H]3C)c12`, the residual activity in assay [2] came to 60%; in assay [3], 23%; in assay [6], 90%; in assay [7], 66%; in [9] it was 74%; in [10], 81%.
